In the supplement of paper PMC11417369:
± gives the standard deviation of the averaged measurements. The full ranking holds about 25,000 sequences; the median of “ln(normalized median fluorescence intensity)” is about 8.9, and the highest 2% start at about 10. The sample as a whole holds a higher share of the highest values than the screen did.

The sequences below were run on PfAP2-LT AP2 domain (GST-tagged) (assay: gcPBM binding intensity (ln(normalized median fluorescence intensity)); higher = stronger DNA binding).
Method in brief: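 Probes on an Agilent 4 × 180k array were primer-extended, double-stranded and 36 bp long, taken from intergenic genomic regions, with negative controls added. GST-tagged P. falciparum DNA-binding domains from E. coli, about 25 μg on average, were applied to the array for 1 h in 1× PBS containing 1% milk, 0.2 mg/ml BSA, 0.5% salmon testes DNA and 0.03% Triton X-100. Binding intensity, obtained after Alexa488 anti-GST antibody detection and a 488 nm scan, is the highest Masliner-normalised natural-log median intensity across replicate spots of either probe orientation.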

Row | Sequence | gcPBM binding intensity (ln)
1 | CTTACATATTACATATGTACATATACACCTTATGTC [XGTACX_site4679] | 9.19 ± 0.41
2 | TAGTATAATATGAACACACACACACGCACAAAAAAA [CACACA_site7035] | 9.94 ± 0.27
3 | TTAATATTTTGATGTGTACACATTAAAATAGTTTTA [CACACA_site5712] | 8.46 ± 0.48
4 | ATATATATATATATATGTACATATGTCAACTGTCTA [XGTACX_site8636] | 10.1 ± 0.43
5 | CCCCATATAATGAACACACACACTCCTCATAATTAA [CACACA_site628] | 10.33 ± 0.099
6 | TAACAAATATTATTTTGTACATAATATATATATATA [XGTACX_site6898] | 8.6 ± 0.32
7 | ATATATATATATATATGTACATATAATTTTTTTTTT [XGTACX_site6948] | 9.56 ± 0.16
8 | AGTATACAGATATATACACACATATATATATATATA [CACACA_site4323] | 9.935 ± 0.021
9 | GAGCCCAAAAAATTAGGTACGTATAAAGAGGTATTT [XGTACX_site5348] | 8.8 ± 0.54
10 | GTTAATTATTAAATTTGTACTCATATATATTATATA [XGTACX_site6862] | 8.71 ± 0.53
11 | TTTTTAGAAAAGGTTATAAAAAATTAATTGAAAAAA [GTGCAC_negctrl_site289] | 8.05 ± 0.47
12 | AATATTCTATATGATACATGCATGATGGAATAAAAA [TGCATGCA_site980] | 8.93 ± 0.3
13 | ATGTTCTTTAAAACCACACACCCCCCAACCCCCCTC [CACACA_site2373] | 10.1 ± 0.13
14 | GTTCATAAATTAAACACACACACACCGCTGGATACC [CACACA_site5779] | 9.77 ± 0.16
15 | TTTTATAGAGTGTATACATGCAATACCACATAAAAT [TGCATGCA_site476] | 8.79 ± 0.43
16 | ATAAAAAGGAAACACACACACACACCCATATATATA [CACACA_site904] | 10.41 ± 0.042
17 | TTCTTAATTTAAAATTGTACTTAAGTAATACTTATG [XGTACX_site3928] | 8.49 ± 0.57
18 | TAATATATATTATTATGTACATATATTGATTCCTTG [XGTACX_site6830] | 8.85 ± 0.47
19 | ATATGGAATAATACGCGTACACACATATATATATTA [XGTACX_site307] | 9.34 ± 0.3
20 | AATAATATCTGAAAATGTACATTTTATTATAAACAT [XGTACX_site8441] | 8.86 ± 0.45
21 | ACTTTTTTTTTGTGTGTGCACTCGATTATATACATA [GTGCAC_site9846] | 9.57 ± 0.46
22 | ACACATAAATGTATATATATATAAATATATGTATGT [CACACA_negctrl_site1532] | 9.12 ± 0.33
23 | TTTTTATCTTTGCTGTGTACATAAATAAAAATAACT [XGTACX_site7625] | 8.47 ± 0.42
24 | TACAAAATGGGGAACACACACATATATAAATAAATA [CACACA_site7751] | 9.6 ± 0.63
25 | CAAAAGCGATACGGCACACATTTCCTGTTTAAATGA [CACACA_site5519] | 8.99 ± 0.58
26 | ATATTAAACAAACACACACACATATATATATATATA [CACACA_site3383] | 10.2 ± 0.35
27 | ATAGTATACGGACACACACACACACCGATATATATA [CACACA_site5032] | 10.3 ± 0.38

Row | Sequence | gcPBM binding intensity (ln)
28 | ATATTTTTATTTAAACGTACATACACGTTGAAAAGA [XGTACX_site4567] | 8.43 ± 0.4
29 | ATATATATATATAATGCACACATTATAAATTATGTA [CACACA_site5802] | 9.02 ± 0.31
30 | CATACACATACACATACACACGCATAGAAACATACG [CACACA_site8666] | 9.55 ± 0.51
31 | TTTTTCAGAAAAGAAACACACATATATATATTTATA [CACACA_site2372] | 8.56 ± 0.43
32 | GTACATACATAAAACACACACATATAGATTTATATA [CACACA_site6945] | 9.47 ± 0.33
33 | GAACCTTTAAAATACACACCCAAATCCTTTGAAATA [CACACA_site3630] | 8.88 ± 0.42
34 | AAGGAATAATATAAAACACACACATAAATATAAATA [CACACA_site9115] | 9.6 ± 0.42
35 | TAATATAATCTGAGTGCACACAAATAAATAAACATA [CACACA_site8032] | 9.16 ± 0.44
36 | AGTATATATACACAAGGGGAATACATATACAAAATT [TGCATGCA_negctrl_site244] | 9.04 ± 0.46
37 | AGTATAAAATTTGGTTGTACATTTTTAAAAAAATTA [XGTACX_site7519] | 8.29 ± 0.42
38 | TATATATATAGACACACACACATATAAATAAATAAA [CACACA_site444] | 9.56 ± 0.34
39 | TATATATATAAATACACACACACACCGATATATATA [CACACA_site5408] | 9.97 ± 0.11
40 | ATCAAATAGAGACACACACACCTAAACATAAAAGAA [CACACA_site7321] | 9.78 ± 0.48
41 | GACATATTCCCCCCCACACACACACCCACATACATA [CACACA_site2302] | 11.1 ± 0.18
42 | TGATAATAAGCATACACACACACACTAGAAAAAAAA [CACACA_site4558] | 10.1 ± 0.38
43 | AGACAGCGCACAAACACACAAACACCCACCCACATA [CACACA_site451] | 10.1 ± 0.16
44 | ACCTGAAGAGTCAAACGTACAAATATTATAAAATGA [XGTACX_site3188] | 8.77 ± 0.59
45 | ATAATATGAAAACACACACACACACTAATAAAAAAA [CACACA_site8617] | 10.3 ± 0.16
46 | AATATAAGGATATATACACACATAAATACATACATA [CACACA_site7859] | 9.25 ± 0.45
47 | ATAGCTTTTATTTAAAGTACAAAAAGGATGTTGAAA [XGTACX_site3810] | 8.46 ± 0.44
48 | ACTATTAAAATGAATACACACAAATATAAAAATATA [CACACA_site4145] | 8.96 ± 0.5
49 | TATTCCCCCAAACACACACACACACCCACATACCAC [CACACA_site2304] | 10.5 ± 0.13
50 | AAATAACACATATATACACACATATAACTATAATAT [CACACA_site7298] | 9.29 ± 0.4
51 | ATAAAATGAACAAACACACACACATATATTTATATA [CACACA_site7181] | 9.84 ± 0.16
52 | CTGTTTAAAATATAAACACACATTGTTTGCTTTAGA [CACACA_site1301] | 8.71 ± 0.4
53 | AAAATCACAAGACACACACACACAAAAAAAAAAAAA [CACACA_site6791] | 9.94 ± 0.58
54 | AGAAAAAAATAATGTACACACACATATATGTTTATA [CACACA_site7946] | 9.14 ± 0.36
